Hits are enriched below; roughly 13% of the tested compounds scored in any of these assays.
USP28 block – inhibitors of human USP28 deubiquitinase. Ubiquitin carboxyl-terminal hydrolase 28 (Homo sapiens), Q96RU2. purified USP28, Ub-rhodamine cleavage fluorescence, 30 min. inhibition, % at 25 µM. 47,000 compounds, 3% hits
USP8 inh – inhibitors of human USP8 deubiquitinase. Ubiquitin carboxyl-terminal hydrolase 8 (Homo sapiens), P40818. purified USP8, Ub-rhodamine cleavage fluorescence, 30 min. inhibition, % at 20 µM. 47,000 compounds, 4.2% hits. AID 1645853, 2021
USP10 inh – inhibitors of human USP10 deubiquitinase. purified USP10, Ub-rhodamine fluorescence, 60 min. inhibition, % at 20 µM. 47,000 compounds, 1.1% hits. AID 1645856, 2021
USP30 block – inhibitors of human USP30 deubiquitinase; inhibition, % at 25 µM; purified USP30, Ub-rhodamine cleavage fluorescence; 47,000 compounds, 5.3% hits; Ubiquitin carboxyl-terminal hydrolase 30 (Homo sapiens), Q70CQ3; AID 1645860, 2021
USP17 inh – inhibitors of human USP17 deubiquitinase. purified USP17, Ub-rhodamine cleavage fluorescence, 3 h. inhibition, % at 50 µM. 47,000 compounds, 6.5% hits
Hits are given with their value; i = inactive; nt = no result shown. No stated cut-off is given here; in the data, active means inhibition above about 30%; inactive means the rest.

SMILES	USP28 block	USP8 inh	USP10 inh	USP30 block	USP17 inh
COc1ccc(CNCc2cc3c(C)nn(-c4ccccc4)c3[nH]c2=O)cc1	i	64	i	i	nt
N#Cc1cccc(S(=O)(=O)N2CCc3nc4ccccc4n3CC2)c1	i	i	i	51	30
Cc1nc(-c2ccccc2Cl)sc1C(=O)NCc1ccncc1	i	i	i	i	i
O=c1cc(CNc2ccc(Br)cc2)nc2sccn12	i	i	i	i	i
Cc1ccc(-c2nnn(CC(=O)N(c3ccccc3C)C(C(=O)NC3CCCC3)c3ccncc3)n2)o1 (stereo unspecified)	i	i	i	i	41
COc1ccc(N2CCN(C(=O)CN3C(=O)[C@H]4CCCN4c4ncccc43)CC2)cc1	i	i	i	i	34
Cc1ccc2nc(CNc3ccc(F)cc3C)cc(=O)n2c1	52.1	93.0	i	i	84.7
Cc1nccnc1CCC1COCCN1C(=O)c1noc2c1CCCC2 (stereo unspecified)	i	i	i	i	i
O=C(Nc1nc2c(s1)CCC2C(=O)NCc1ccncc1)c1ccccc1 (stereo unspecified)	i	i	i	i	i
Cc1cnc(NC(=O)C2CC(=O)N(c3ccc4c(c3)OCCO4)C2)s1 (stereo unspecified)	i	i	i	i	i
O=C(Nc1cc(-c2cccnc2)no1)c1ccc(F)c(F)c1	38	i	i	i	65
CC(C)=CCCC1(C)OC2=C(C(=O)c3cc(O)cc(O)c3C2=O)[C@H]2C=C(C)CC[C@H]21 (stereo partly specified)	i	i	i	i	86
CC(=O)Nc1cccc(-c2cnc3sc(NC4CCCCC4)nn23)c1	i	47	i	i	i
CCc1ccc(S(=O)(=O)c2cn(CC(=O)Nc3ccccc3)c3ccccc3c2=O)cc1	i	77	46	i	i
COc1ccc2nc(Nc3ncc4c(n3)CCCC4=O)nc(C)c2c1	i	i	i	52	38
O=C(Cn1cnnn1)N1CCCCC1c1nc2ccccc2[nH]1 (stereo unspecified)	i	i	i	i	i
COc1ccccc1CN1CCC(c2nn(C)c3nccnc23)CC1	i	i	i	i	i
CCc1ccc(NC(=O)CCNc2cc(C)nc3nc(-c4cccnc4)nn23)cc1	i	i	i	i	34
O=C(NCc1ccccc1)C1CCN(c2cnc(N3CCOCC3)nc2)CC1	i	i	i	i	i
Cn1c(C(=O)N2CCOCC2)cc2c1c1ccccc1n2CC1CC1	i	i	i	i	i
CN(C)S(=O)(=O)Oc1ccc(C(=O)Nc2ccc(F)cc2)cc1	32	i	i	41	40
CN1C(=O)c2cccnc2Sc2cc(NC(=O)Cc3ccc(F)cc3)ccc21	i	i	i	i	i
COc1ccc(CC(NC(C)=O)C(=O)NC2CCN(c3c(Cc4ccccc4)c(C)nc4ncnn34)CC2)c(OC)c1 (stereo unspecified)	i	i	i	i	i
C=C(NC(=O)C(=C)NC(=O)c1ccc2c(n1)-c1coc(n1)C(=C)NC(=O)C(=C)NC(=O)c1nc(oc1C)C(=C)NC(=O)C(C(C)(C)O)NC(=O)C(=C)NC(=O)c1nc(oc1C)/C(=C/C)NC(=O)C(C(C)O)NC(=O)c1csc-2n1)C(N)=O (stereo unspecified)	i	i	i	i	36
Cc1ccc(-n2nc(C)c3c2NC(=O)CC3C(=O)c2ccc(O)cc2)cc1C (stereo unspecified)	i	i	i	i	i
SMILES	USP28 block	USP8 inh	USP10 inh	USP30 block	USP17 inh
Cc1ccc(-c2onc(C)c2C)cc1S(=O)(=O)NCc1ccccc1	i	i	i	34.8	i
Cn1c(CNc2ccc(F)cc2)nnc1SCC(=O)Nc1cccc2ccccc12	i	i	i	i	i
Cc1cc(N)n(-c2nc3ccccc3s2)n1	i	i	i	41	36
CC(=O)NC(Cc1ccc(C)cc1)C(=O)NC1CCN(C(=O)C2CC2)CC1 (stereo unspecified)	i	i	i	i	i
O=C(Nc1ccc(-c2cn3ccccc3n2)cc1)C1C=C2C=C(Br)C=CC2OC1=O (stereo unspecified)	52	i	i	49	i
O=C1C(NS(=O)(=O)Cc2ccc(Cl)cc2)CCN1c1ccccc1 (stereo unspecified)	i	31	i	i	i
Cc1cccc(C(=O)Nc2ccc3c(c2)nc(CCN2CCCCC2)n3C)c1	i	i	i	i	i
O=C(/C=C/c1ccc2c(c1)OCO2)NCc1ccc2c(c1)OCO2	i	i	i	32	i

Bioassay records deposited in PubChem by Buhrlage Lab, Dana-Farber Cancer Institute and Novartis Institutes for BioMedical Research (Cambridge, Mass).
